Among the data in PubChem BioAssay (NCI) are growth values, retold here.

Common to all, as to test: NCI-60 one-dose screen, 48 h (100 = growth as untreated, 0 = no growth, -100 = all killed)
The subject of one assay is DU-145 prostate. The settings on record: 10 µM unless noted.
The test system of a further assay is K-562 leukemia. To be noted: 10 µM unless noted.
For a further assay, the system named is MALME-3M melanoma. To be noted: 10 µM unless noted.
The next assay deals with MDA-MB-231 breast. To be noted: 10 µM unless noted.
A further assay relates to RXF 393 renal. The settings on record: 10 µM unless noted.
In the next assay the test system is SF-268 CNS. The settings on record: 10 µM unless noted.
A further assay has as its system SF-295 CNS. To be noted: 10 µM unless noted.
The next assay relates to SF-539 CNS. To be noted: 10 µM unless noted.
A further assay deals with UACC-257 melanoma. The settings on record: 10 µM.
A further assay has as its system M14 melanoma. The settings on record: 10 µM unless noted.

SMILES strings stand for the structures. The panel holds about 83,000 compounds, 20% with a hit somewhere; the sample as a whole holds those more often.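 Single-dose data. Exposure time 48 hours. Values below 10 considered active.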 Unmarked numbers belong to inactive results. Activity calls are given as the source filed them.

Consider `CN(c1ccc(F)cc1)S(=O)(=O)c1ccc(-c2cnc(C3CC3)o2)cc1`, for which the growth with DU-145 prostate is 23.5%; in the assay on K-562 leukemia it was 10.3%; in the assay on MALME-3M melanoma, 65.3%; with MDA-MB-231 breast, 28.4%; in the assay on RXF 393 renal, -8.88% (active); in the assay on SF-268 CNS, 64.2%. For the same compound, the growth is -12.9% (active) in the assay with SF-295 CNS, 4.96% (active) in the assay with SF-539 CNS, 70.9% in the assay with UACC-257 melanoma and 14.6% in the assay on M14 melanoma.
As for `C/C(=C(/C)C1CC1CCN(C(=O)c1ccc([N+](=O)[O-])cc1)S(=O)(=O)c1ccc(C)cc1)C1CCCCC1` (centres undefined), the growth was 96.6% in the assay with DU-145 prostate; 74.7% in the assay on K-562 leukemia; 98.3% in the assay on MALME-3M melanoma; 97.3% in the assay with MDA-MB-231 breast; 105% in the assay on RXF 393 renal; 96.5% in the assay with SF-268 CNS. Moreover, the growth with SF-295 CNS was 104%; in the assay on SF-539 CNS, 100%; in the assay with UACC-257 melanoma it was 96.9%; in the assay with M14 melanoma it was 97.7%.
Consider `COc1cc2cc(Oc3ccc(NC(=O)Nc4cccc(C(F)(F)F)c4)cc3)c(C)nc2cc1OCCN(C)C`, for which the growth with DU-145 prostate is 92.5%; with K-562 leukemia, 10% (active); with MALME-3M melanoma it was 84.7%; in the assay with MDA-MB-231 breast, 98.1%; with RXF 393 renal, 75.9%; with SF-268 CNS, 107%. Also, the growth was 81.1% in the assay on SF-295 CNS, 92% in the assay with SF-539 CNS, 100% in the assay with UACC-257 melanoma and 107% in the assay with M14 melanoma.
Turning to `COc1cc(/C=C2\SC(=O)NC2=O)ccc1OCC(=O)Nc1ccc(C(=O)/C=C/c2cc3ccccc3nc2Cl)cc1`, the growth in the assay on DU-145 prostate was 96.9%; in the assay with K-562 leukemia it was 49.4%; in the assay with MALME-3M melanoma it was 89%; with MDA-MB-231 breast it was 88.6%; in the assay on RXF 393 renal, 77.1%; in the assay with SF-268 CNS it was 85.8%. Further, the growth in the assay on SF-295 CNS was 87%; in the assay with SF-539 CNS it was 83.2%; in the assay with UACC-257 melanoma it was 86.3%; with M14 melanoma it was 85.6%.
For `Oc1ccc(CSc2nnc(-c3ccccc3)o2)c2cccnc12`, the growth was 30% in the assay on DU-145 prostate; 10.4% with K-562 leukemia; 36.1% in the assay with MALME-3M melanoma; 47% in the assay on MDA-MB-231 breast; 24.5% in the assay on RXF 393 renal; 21.8% in the assay on SF-268 CNS. Also, the growth in the assay on SF-295 CNS was 2.18% (active); in the assay on SF-539 CNS, 13.2%; with UACC-257 melanoma, 6.39% (active); in the assay on M14 melanoma it was 15.5%.
For `CCC(CC)n1c(=O)c(SC2=NC3C(NN2)N(CC)C(=O)N3CC)c(C(=O)O)c2ccccc21` (centres undefined), the growth with DU-145 prostate is 16.2%; with K-562 leukemia, 11.1%; in the assay with MALME-3M melanoma, 68.1%; in the assay on MDA-MB-231 breast, 19.1%; in the assay on RXF 393 renal, 13.4%; in the assay with SF-268 CNS, 52.4%. Further, the growth was 22.3% with SF-295 CNS, 3.93% (active) with SF-539 CNS, 59.9% in the assay on UACC-257 melanoma and 16% in the assay with M14 melanoma.
Turning to `CCN1C(=O)N(CC)C2SC(N/N=C/c3ccccc3)=NC21` (centres undefined), the growth in the assay with DU-145 prostate was 22.5%; with K-562 leukemia, 14.7%; in the assay with MALME-3M melanoma, 58.2%; with MDA-MB-231 breast, 26%; with RXF 393 renal, 41.5%; in the assay on SF-268 CNS, 47.6%. Moreover, the growth with SF-295 CNS was 12.8%; in the assay with SF-539 CNS, -11.2% (active); with UACC-257 melanoma it was 62.9%; in the assay with M14 melanoma, 12.3%.
Regarding `O=c1[nH]c(CNc2ccc(NCc3c(-c4ccccc4)no[n+]3[O-])cc2)nc2c1cnn2-c1ccccc1`, the growth in the assay with DU-145 prostate is 74.6%; in the assay on K-562 leukemia, 49.8%; with MALME-3M melanoma, 80%; with MDA-MB-231 breast it was 72.5%; in the assay on RXF 393 renal, 98.4%; in the assay on SF-268 CNS it was 73.5%. Further, the growth with SF-295 CNS is 71.8%; in the assay with SF-539 CNS, 92.6%; in the assay on UACC-257 melanoma, 60.6%; in the assay on M14 melanoma it was 70.7%.
`O=C1[C@@H]2Cc3c([nH]c4ccccc34)[C@H](c3c(Cl)cccc3Cl)N2C(=O)CN1C1CCN(Cc2c(F)cccc2F)CC1`: the growth in the assay with DU-145 prostate was 58.8%; in the assay with K-562 leukemia it was 66.3%; in the assay with MALME-3M melanoma, 64.9%; with MDA-MB-231 breast it was 69%; in the assay on RXF 393 renal, 65.4%; in the assay on SF-268 CNS it was 76.1%. The growth is 101% in the assay with SF-295 CNS, 52.2% in the assay with SF-539 CNS, 99.1% in the assay with UACC-257 melanoma and 75.2% in the assay on M14 melanoma.
As for `COc1ccc(/C=N\NC(=O)c2ccc3nc(-c4ccc(Br)cc4)[nH]c3c2)cc1`, the growth in the assay with DU-145 prostate was 16.5%; in the assay on K-562 leukemia, 11.6%; with MALME-3M melanoma it was -9.02% (active); with MDA-MB-231 breast, 48.6%; in the assay on RXF 393 renal, -17.7% (active); with SF-268 CNS, 8.61% (active). Also, the growth was 11% in the assay with SF-295 CNS, 16.4% in the assay on SF-539 CNS, 38.7% in the assay on UACC-257 melanoma and 24.7% in the assay with M14 melanoma.
On to `O=C1Nc2ccc(Cl)cc2/C1=C/c1ccc(OCc2ccc(F)cc2)cc1`, for which the growth in the assay on DU-145 prostate is 95.9%; in the assay with K-562 leukemia, 78.4%; in the assay with MALME-3M melanoma, 102%; in the assay with MDA-MB-231 breast, 95.2%; in the assay with RXF 393 renal, 95.5%; in the assay on SF-268 CNS, 92.7%. The growth is 99% with SF-295 CNS, 96% in the assay with SF-539 CNS, 96.6% in the assay on UACC-257 melanoma and 98.1% with M14 melanoma.
For `Cc1cn(-c2cc(NC(=O)c3cncc(C#Cc4cnc5ccc(O[C@H]6CCOC6)nn45)c3)cc(C(F)(F)F)c2)cn1`, the growth with DU-145 prostate was 91.8%; with K-562 leukemia, 12.9%; with MALME-3M melanoma it was 52.7%; with MDA-MB-231 breast, 47.7%; in the assay on RXF 393 renal, 60.4%; in the assay on SF-268 CNS, 94.7%. Besides, the growth with SF-295 CNS is 96.8%; in the assay with SF-539 CNS it was 59.3%; in the assay on UACC-257 melanoma it was 97.1%; in the assay on M14 melanoma, 57.7%.
In the case of `Cn1ccnc1C(=O)/C=C/c1ccc(C(=O)Nc2ccc(NC(=O)CCNC(=O)c3csc(Br)n3)cc2)cc1`, the growth with DU-145 prostate was 11.9%; in the assay with K-562 leukemia, 16%; with MALME-3M melanoma, 102%; in the assay on MDA-MB-231 breast, 72.9%; in the assay on RXF 393 renal, 68.2%; in the assay on SF-268 CNS, 62.2%. For the same compound, the figures for the growth with SF-295 CNS, in the assay with SF-539 CNS and in the assay on UACC-257 melanoma were 81.3%, 7.51% (active) and 88.6%, respectively.
